High-throughput results as filed in PubChem BioAssay.
Sampled rows, rich in hits. Any-hit rate of the full collection: about 1.1%.
3CLpro inhibitor – SARS-CoV 3CLpro protease inhibition. AID 1706. P0C6X7. recombinant SARS-CoV 3CLpro, quenched FRET peptide cleavage. inhibition, % at 6 µM. actives 0.14% (n = 290,000); in the data active means inhibition above about 12%
BJeLR viability – kills HRASV12-expressing BJeLR cells. BJeLR (HRASV12) viability, CellTiter-Glo ATP luminescence, 48 h. inhibition, % (concentration not given with the values). actives 0.17% (n = 300,000); in the data active means inhibition above about 50%
Mtb BioA inh – BioA (M. tuberculosis) enzyme inhibition. purified M. tuberculosis BioA enzyme, plate reader. inhibition, % at 9.99 µM. actives 0.096% (n = 360,000); in the data active means inhibition above about 40%
MazF activator – increases E. coli MazEF RNase cleavage of RNA | P0AE70 | FAM/BHQ RNA-DNA oligo cleavage fluorescence, 5 h | activation, % at 20 µM | actives 0.32% (n = 350,000) | AID 504720; in the data active means activation above about 50%
Target sequence (P0AE70 whole entry, looked up): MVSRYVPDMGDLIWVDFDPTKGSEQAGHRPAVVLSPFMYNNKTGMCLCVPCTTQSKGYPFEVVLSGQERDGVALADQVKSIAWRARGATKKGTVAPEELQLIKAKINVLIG
PfHsp40 yeast – rescue of PfHsp40-mediated yeast toxicity; S. cerevisiae expressing PfHsp40, growth rescue, ATP luminescence; growth rescue, % at 12.5 µM; actives 0.68% (n = 340,000); in the data active means growth rescue above about 28%, passing the limit was not always enough;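 further: yeast W303a lacking pdr1 and pdr3 grown in galactose medium; growth measured after three days at 30 °C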
Yp Topo-I inh – blocks Yersinia pestis topoisomerase I activity | Y. pestis Topo-I cleavage product accumulation, plate reader | activity, % at 10 µM | actives 0.064% (n = 360,000); in the data active means activity above about 50%, passing the limit was not always enough
The depositor's hits bear a star.

For S=C(NCCc1ccc(Cl)cc1)Nc1ccc(Cl)cc1Cl the results were 3CLpro inhibitor 2.1, BJeLR viability -6.8, MazF activator -13.1, PfHsp40 yeast 69.9* and Yp Topo-I inh -6.6.
`O=c1[nH]c(N2CCN(Cc3ccccc3)CC2)nc2c1CCC2` gave 3CLpro inhibitor 4.0, BJeLR viability 3.6, MazF activator 12.0, PfHsp40 yeast 0.4 and Yp Topo-I inh -3.0.
C#CCOCCOCCOCCNc1nc(N2CCN(C(=O)[C@H](CCCCN)n3cc([C@@H](N)C(C)CC)nn3)CC2)nc(N2CCN(C(=O)[C@H](Cc3cc4ccccc4[nH]3)n3cc([C@@H](N)CC(C)C)nn3)CC2)n1 (stereo partly drawn) was read as 3CLpro inhibitor -0.9, BJeLR viability 1.6, Mtb BioA inh 1.8, MazF activator -21.9, PfHsp40 yeast 38.6* and Yp Topo-I inh -23.5.
`Cc1c(Cl)cccc1NC(=S)N(Cc1cccnc1)Cc1ccccc1Cl` gave 3CLpro inhibitor -1.8, BJeLR viability 2.9, MazF activator 2.3, PfHsp40 yeast 35.2* and Yp Topo-I inh 11.9.
For C/C(=N\Nc1ccc([N+](=O)[O-])cc1)c1cccc(N)c1 the results were 3CLpro inhibitor 4.5, BJeLR viability -1.6, Mtb BioA inh -0.1, MazF activator 3.7, PfHsp40 yeast inconclusive and Yp Topo-I inh -23.3.
`O=C(O)c1cccc(CN2C(=O)c3ccccc3C2=O)c1` gave 3CLpro inhibitor -0.5, BJeLR viability -1.4, Mtb BioA inh -0.1, MazF activator -11.1, PfHsp40 yeast -2.0 and Yp Topo-I inh -1.3.
`COc1ccccc1S(=O)(=O)N[C@H]1C=C[C@H](CC(=O)NCc2cc(F)cc(F)c2)O[C@H]1CO` gave Mtb BioA inh 1.7.
`COc1ccc(NC(=O)CN(C)S(=O)(=O)c2ccc3[nH]c(=O)oc3c2)cc1` gave 3CLpro inhibitor -3.1, BJeLR viability 56.2*, Mtb BioA inh 0.3, MazF activator -31.3, PfHsp40 yeast 0.2 and Yp Topo-I inh -5.4.
Screening Cc1ccnc(SCc2cc(=O)c(OC(=O)c3ccc(S(=O)(=O)N(C)C)cc3)co2)n1 returned 3CLpro inhibitor 0.7, BJeLR viability 6.7, MazF activator -2.1, PfHsp40 yeast 88.2* and Yp Topo-I inh 11.4.
O=Cc1ccc2ccc3cccnc3c2n1 was read as 3CLpro inhibitor 4.1, BJeLR viability 0.9, Mtb BioA inh 3.1, MazF activator 1.4, PfHsp40 yeast 5.6 and Yp Topo-I inh 1.8.
For CCOc1ccc(CCNC(=O)c2cnccn2)cc1OCC the results were 3CLpro inhibitor 1.1, BJeLR viability -7.1, Mtb BioA inh 19.3, MazF activator 0.5, PfHsp40 yeast 0.2 and Yp Topo-I inh -5.5.
`S=C(NCc1ccc(Cl)cc1)Nc1ccc(Cl)cc1Cl` gave 3CLpro inhibitor 2.0, BJeLR viability -4.3, MazF activator 1.8, PfHsp40 yeast -0.9 and Yp Topo-I inh 10.1.
CCCCCCNC(=O)C(C#N)c1nc2ccccc2nc1N1CCOCC1 (stereo not drawn) was read as 3CLpro inhibitor -4.8, BJeLR viability -1.3, Mtb BioA inh -3.3, MazF activator 577.4*, PfHsp40 yeast -0.5 and Yp Topo-I inh -0.9.
`C#CCOCCOCCOCCNc1nc(N2CCN(C(=O)CCCCCCCCCCNC(=O)Cn3cc(C[C@@H](C)O)nn3)CC2)nc(N2CCN(C(=O)CCCCCCCCCCNC(=O)[C@@H](CCC(=O)O)n3cc(CCCCCN)nn3)CC2)n1` gave Mtb BioA inh 0.3, MazF activator 62.9*, PfHsp40 yeast -0.6 and Yp Topo-I inh 3.3.
For COCCCNC(=O)C(C#N)c1nc2ccccc2nc1N1CCCC1 (stereo not drawn) the results were 3CLpro inhibitor -2.4, BJeLR viability -4.5, Mtb BioA inh -4.7, MazF activator 739.4*, PfHsp40 yeast -1.2 and Yp Topo-I inh -6.8.
For Cc1csc2nc(CNS(=O)(=O)c3ccc4c(c3)OCCO4)cn12 the results were 3CLpro inhibitor 2.2, BJeLR viability 2.6, Mtb BioA inh -1.2, MazF activator 5.9, PfHsp40 yeast 63.0* and Yp Topo-I inh 2.1.
COc1ccc(N=Cc2nc(-c3ccccc3)oc2OC(C)=O)cc1 was read as 3CLpro inhibitor 3.4, BJeLR viability 4.1, Mtb BioA inh -0.6, MazF activator -25.3, PfHsp40 yeast 0.7 and Yp Topo-I inh 15.2.
For NC(=O)C(Cc1ccccc1)N1C(=O)c2ccccc2C1=O (stereo not drawn) the results were 3CLpro inhibitor 0.4, BJeLR viability 2.3, Mtb BioA inh -4.1, MazF activator -8.4, PfHsp40 yeast 0.3 and Yp Topo-I inh -1.7.
`O=C(NCC1CC1)[C@@H]1[C@@H](CO)[C@@H]2Cn3c(ccc(C4=CCCC4)c3=O)[C@H]1N2C(=O)C1CC1` gave Mtb BioA inh -0.8.
Screening CNC[C@@H]1Oc2ccc(NC(=O)Nc3ccccc3)cc2CC(=O)N([C@H](C)CO)C[C@H]1C returned Mtb BioA inh -1.2.
For CCOc1cc(/C=N/NC(=O)c2cccnc2)ccc1O the results were 3CLpro inhibitor -2.0, BJeLR viability -0.8, Mtb BioA inh 40.6*, MazF activator -2.2, PfHsp40 yeast -0.4 and Yp Topo-I inh 8.9.
CN1C(=O)c2cc(NC(=O)Cc3cccs3)ccc2OC[C@H]2O[C@@H](CC(=O)O)CC[C@H]21 was read as Mtb BioA inh 13.7.
`COCCCNC(=O)c1ccc(S(=O)(=O)c2ccc(C)cc2)c(NC(C)=O)c1` gave 3CLpro inhibitor -0.6, BJeLR viability -3.0, Mtb BioA inh -0.6, MazF activator -0.1, PfHsp40 yeast 91.2* and Yp Topo-I inh 5.9.
O=C(C[n+]1cc(Br)cc2ccccc21)c1ccccc1 was read as 3CLpro inhibitor -4.0, BJeLR viability -4.0, Mtb BioA inh 2.8, MazF activator 23.3, PfHsp40 yeast 49.4* and Yp Topo-I inh 7.2.
For O=C(CCN1CCCCC1)N[C@@H]1CC[C@H](CCn2cc(-c3ccc(F)cc3)nn2)O[C@@H]1CO the results were Mtb BioA inh -1.1.
For OCCOCCn1c(C2CCCN2c2nc(-c3ccc(F)cc3)cs2)nc2cc(C(F)(F)F)ccc21 (stereo not drawn) the results were BJeLR viability 0.2, Mtb BioA inh 2.3, MazF activator 5.1, PfHsp40 yeast inconclusive and Yp Topo-I inh 23.9.
`O=C(NCCc1ccc(C(F)(F)F)cc1)C1CCC(=O)N(CCc2cccc(F)c2)C1` (stereo not drawn) gave 3CLpro inhibitor -1.6, BJeLR viability -5.1, Mtb BioA inh 1.4, MazF activator 64.1*, PfHsp40 yeast 0.1 and Yp Topo-I inh 7.8.
`CC1(C)Cc2cccc(OCC(=O)N3CCN(c4cccc(C(F)(F)F)c4)CC3)c2O1` gave BJeLR viability 3.2, Mtb BioA inh -0.4, MazF activator 1.4, PfHsp40 yeast 41.0* and Yp Topo-I inh 1.5.
Screening CCCNC(=O)Nc1ccc2c(c1)C(=O)N(C)C[C@@H](OC)[C@@H](C)CN(Cc1ccc(-c3ccccn3)cc1)[C@H](C)CO2 returned Mtb BioA inh -1.1.
For O=Nc1c(O)n(Cc2ccccc2)c2ccccc12 the results were 3CLpro inhibitor -5.7, BJeLR viability 12.2, Mtb BioA inh 3.0, MazF activator 2.7, PfHsp40 yeast -0.9 and Yp Topo-I inh -1.7.
Screening CCOC(=O)c1ccc(NC(=O)CC2OCCN(CC)C2=O)cc1 (stereo not drawn) returned 3CLpro inhibitor -0.5, BJeLR viability -9.2, Mtb BioA inh 1.1, MazF activator -0.7, PfHsp40 yeast 53.2* and Yp Topo-I inh 0.4.
CCCCN1C=CC(=C2C(=O)c3ccccc3C2=O)C=C1 was read as 3CLpro inhibitor 7.5, BJeLR viability 65.1*, Mtb BioA inh -1.6, MazF activator -13.4, PfHsp40 yeast -3.6 and Yp Topo-I inh -1.8.
